The text below walks through data of PubChem BioAssay AID1259240 (Keith Lab, Institute of Cancer Science, University of …, 2017).

Molecules are shown by their SMILES. Calls of active or inactive are those of the source. No stated cut-off is given here; in the data, active means fold change mostly below about -2 (no sharp cut-off); inactive means mostly above about -1.8.

This assay is described as follows: TERT promoter activity modulators, primary screen, cell-based, luciferase reporter, human (AID 1259240). The note with it: A2780 TERT promoter luciferase reporter, 16 h; at 20 µM, fold versus average of vehicle-only wells.
`Fc1ccc(Nc2nnc(Cc3ccncc3)c3ccccc23)cc1`: the fold change is -1.37 (inactive).

For `CC(=O)C(Sc1nc(C)nc2c1c(=O)n(C)c(=O)n2C)C(C)=O`, the fold change was 1.87 (inactive).

Turning to `COC(=O)c1c(NC(=O)Cn2nc(C)c([N+](=O)[O-])c2C)sc2c1CCCC2`, the fold change was -1.68 (inactive).

In the case of `CN(C)C(=O)Nc1ccc2snnc2c1`, the fold change is 1.12 (inactive).

With `Cc1ccc2[nH]cc(S(=O)(=O)c3ccc(F)cc3)c(=O)c2c1`, the fold change is -1.06 (inactive).

Take `Cc1ccc(-c2cc(N)n(S(=O)(=O)c3cccc4nsnc34)n2)cc1`: the fold change was -1.42 (inactive).

Turning to `O=C1C(=O)N(CC(=O)N2CCCCC2)c2ccccc21`, the fold change was 1.04 (inactive).

As to `CCNc1nc2c(c(=O)n(C)c(=O)n2C)n1Cc1ccc(Cl)cc1`, the fold change is 1.15 (inactive).

As for `Cc1nn2c(=O)/c(=C/c3ccc(Cl)c(Cl)c3)sc2nc1=O`, the fold change is 1.84 (inactive).

Turning to `O=C(CSc1nc(-c2ccco2)cc(C(F)(F)F)n1)NCC1CCCO1` (centres undefined), the fold change is -1.44 (inactive).

Regarding `Cc1nn(-c2cc(N3CCCCC3)ccc2N)c(=O)c2ccccc12`, the fold change is -1.45 (inactive).

As for `COC(=O)c1ccc(C2Oc3c(OC)cccc3C3CC(c4cccs4)=NN32)cc1` (centres undefined), the fold change is -1.08 (inactive).

For `O=C(CC1C(=O)N(c2cccc(Cl)c2)C(=O)N1Cc1cccs1)Nc1ccccc1` (centres undefined), the fold change was 1.26 (inactive).

Consider `c1ccc2c(c1)OCC(CNc1nnc(Cc3ccncc3)c3ccccc13)O2` (centres undefined), for which the fold change is -1.37 (inactive).

As for `Cc1ccc(CN2C(=O)C(C(C)C(=O)NCC3CCCO3)Sc3ccccc32)cc1` (centres undefined), the fold change was -1.61 (inactive).

Turning to `Cc1ccc(-c2n[nH]c3c2C(c2cccc([N+](=O)[O-])c2)NC3=O)cc1` (centres undefined), the fold change is 1.04 (inactive).

Turning to `CC1CCN(C(=O)Cn2cc(/C=C3/C(=O)Nc4ccccc43)c3ccccc32)CC1`, the fold change was 1.13 (inactive).

For the compound `CCOC(=O)CN1CC23C=CC(O2)C(C(=O)Nc2ccc(OCC)cc2)C3C1=O` (centres undefined), the fold change is 1.29 (inactive).

`c1ccc(-c2nnc3ccc(NCCCN4CCc5ccccc5C4)nn23)cc1`: the fold change was -1.21 (inactive).

Take `Fc1ccc(-c2nnc3ccc(N4CCOCC4)nn23)cc1`: the fold change is 1.05 (inactive).

As to `O=C(CC1(O)C(=O)N(CCc2ccccc2)c2ccc(Cl)cc21)c1ccc(F)cc1` (centres undefined), the fold change was -1.87 (inactive).

On to `COC(=O)c1ccc(CSc2nc(-c3ccco3)cc(C(F)(F)F)n2)o1`, for which the fold change was -2.77 (active).

Consider `CCOC(=O)N1CCC(Nc2c(N3CCN(c4ccc(C(C)=O)cc4)CC3)c(=O)c2=O)CC1`, for which the fold change was -1.1 (inactive).

For `Cc1cc(NC(=O)CSCc2nc(-c3cccc(F)c3)oc2C)no1`, the fold change is 1.06 (inactive).

With `O=C(Nc1cnn(Cc2ccc(F)cc2)c1)c1cc(C2CC2)on1`, the fold change is -1.17 (inactive).

In the case of `Cc1ccc2nc(Cl)c3nncn3c2c1`, the fold change is 1.44 (inactive).

Regarding `Cc1nc2c3ccccc3nc(NNC(=O)CCC(=O)N3CCCC(C)C3)n2n1` (centres undefined), the fold change was -1.02 (inactive).

Regarding `CCOC(=O)CSc1nnc(-c2c[nH]c3ccccc23)n1C`, the outcome was inactive.

For `CCOC(=O)C1=C(CS(=O)(=O)c2ccc(C)cc2)NC(=O)NC1c1ccccc1` (centres undefined), the fold change is 1.64 (inactive).

For the compound `Cc1ccc(CNc2nnc(Cc3ccncc3)c3ccccc23)cc1`, the fold change was -1.59 (inactive).

`O=C(CCCCn1c(=O)[nH]c2ccsc2c1=O)NCCc1c[nH]c2ccccc12`: the fold change is -2.16 (active).

As for `CCS(=O)(=O)Nc1ccc(C2=NN(S(=O)(=O)c3ccc(F)cc3)C(c3cccs3)C2)cc1` (centres undefined), the fold change was 1.07 (inactive).

Consider `c1ccc(N2CCN(c3nc4ccccc4n4cnnc34)CC2)cc1`, for which the fold change was 1.17 (inactive).

Consider `Cc1ccc(S(=O)(=O)NCCOc2nc(N(C)C)nc(N3CCOCC3)n2)cc1`, for which the fold change was -1.03 (inactive).

`O=C(NCc1ccncc1)c1cc(-c2ccc3c(c2)OCO3)nc2ccccc12`: the fold change was -1.04 (inactive).

Take `Cc1c(NC(=O)c2ncn[nH]2)c(=O)n(-c2ccccc2)n1C`: the fold change was -1.33 (inactive).

For `CCOC(=O)C1CCCN(c2c(NCCCN3CCN(C)CC3)c(=O)c2=O)C1` (centres undefined), the fold change was -1.03 (inactive).

Regarding `COc1ccc(C2CC(c3cccs3)=NN2C(=O)CSc2ncnc3ccccc23)cc1` (centres undefined), the fold change is 1.14 (inactive).

`CC(C)C(NS(=O)(=O)c1cccc2nsnc12)C(=O)NC1CCCCC1C` (centres undefined): the fold change is -1.42 (inactive).
